Results as given in PubChem BioAssay (NCI).
About 83,000 compounds went through this panel and 20% of them were active in at least one assay; those are over-represented in the sample as a whole.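 Assay: single dose, 48 h. Readout: percent growth (0 = no net growth; negative = cell death). Active: <10.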 Activity calls are given as the source filed them.

What follows are compounds tested on MDA-MB-468 breast (assay: NCI-60 one-dose screen, 48 h (100 = growth as untreated, 0 = no growth, -100 = all killed)). Details: 10 µM unless noted.

SMILES	growth
O=C(C(Br)C(Br)c1ccccc1)C(Br)C(Br)c1ccccc1 (stereo not given)	-44.4% (active)
COc1ccc(N=C2NN=C(c3c[nH]c4ccccc34)CS2)cc1OC	10.5% (inactive)
COc1ccc2cc(-c3ccc(-c4ccc(C(=N)N)cc4)s3)ccc2c1	98.2% (inactive)
COc1ccc(-n2c(=O)sc3c(Cl)nc(C)nc32)c(OC)c1	57.8% (inactive)
COc1ccc(/C=C(\C#N)C(=O)N2c3ccccc3Sc3ccc(SC)cc32)cc1F	72.3% (inactive)
O=C1C=CC(n2cc(F)c(=O)[nH]c2=O)O1 (stereo not given)	85.3% (inactive)
Cc1ccc(Cc2cnc(NC(=O)/C(C#N)=C/c3ccc(-c4ccc(Cl)cc4)o3)s2)cc1	83.1% (inactive)
O=C(/C=C/CN1CCOCC1)Nc1cc2c(Nc3ccc(F)c(Cl)c3F)ncnc2cc1OCCOC(F)F	-17.6% (active)
COc1cccc(-c2nc3sccn3c2-c2ccnc(NCCCNS(=O)(=O)c3ccc(Cl)cc3)c2)c1	34.3% (inactive)
CC(=O)N1Cc2ccccc2C(C)Cc2cc(Cl)ccc21 (stereo not given)	113% (inactive)
COc1cc(C(=O)c2cc(C)c3[nH]c4ccc(Cl)cc4c3c2C)cc(OC)c1OC	-13.2% (active)
CC1=C(C(=O)Nc2ccccc2)C(c2ccc3c(c2)OCCO3)NC(=O)N1 (stereo not given)	106% (inactive)
COc1cc2nc3cc([N+](=O)[O-])ccc3c(NCCNCC(C)O)c2cc1OC (stereo not given)	-45.6% (active)
O=C1OCC2=C1C(c1cccc(F)c1)c1cc3c(cc1N2CCO)OCCO3 (stereo not given)	-8.31% (active)
C=C1C(=O)O[C@H]2[C@H]1CC/C(COC(=O)NCc1ccc(Cn3c(=O)sn(-c4ccccc4)c3=O)cc1)=C\CC[C@@]1(C)O[C@@H]21	-33.8% (active)
O=C(NC1CCCCC1)c1ccc(Cl)cc1	104% (inactive)
O=C1NCCS(=O)(=O)/C1=C\C=C\c1cccc(C(F)(F)F)c1	17.9% (inactive)
Cn1cc(-c2nonc2-c2cn(C)c3ccc(Br)cc23)c2ccccc21	42.8% (inactive)
CCN(CC)CCSCCCNc1c2ccc(Cl)cc2nc2ccc(OC)cc12	-50.2% (active)
CC(=O)N[C@H](C(=O)N[C@@H](CCCNC(=N)N)C(=O)N[C@@H](CCCCN)C(=O)N[C@@H](CCCNC(=N)N)C(=O)N[C@]1(C)CCC/C=C\CCC[C@@](C)(C(=O)N[C@@H](CC(C)C)C(=O)N[C@@H](CC(C)C)C(=O)N[C@@H](CCC(N)=O)C(=O)N[C@@H](CCC(=O)O)C(=O)N[C@@H](CCCNC(=N)N)C(=O)N[C@@H](CCC(=O)O)C(=O)N[C@@H](CC(C)C)C(=O)N[C@H](C(=O)N[C@@H](CCC(=O)O)C(N)=O)C(C)C)NC(=O)[C@H](CCCNC(=N)N)NC(=O)[C@H](CC(C)C)NC1=O)C(C)C	109% (inactive)

SMILES	growth
O=S(=O)(NCCNc1nccc(-c2c(-c3ccc(F)c(O)c3)nc3occn23)n1)c1ccccc1	59.6% (inactive)
COC(=O)[C@]12CC[C@@H](C)[C@H](C)[C@@H]1C1=CC[C@@H]3[C@@]4(C)C[C@@H](O)OC[C@](C)(C=O)C4C(=O)C[C@@]3(C)[C@]1(C)CC2 (stereo not given in full)	-0.84% (active)
CC(C)(C)c1cc(C[P+](c2ccc(Cl)cc2)(c2ccc(Cl)cc2)c2ccc(Cl)cc2)cc(C(C)(C)C)c1O	6.75% (active)
COc1nccc2c(Sc3ccccc3)nc(N)nc12	112% (inactive)
CN1CCc2nc3sc(C(N)=O)c(N)c3c(-c3cccs3)c2C1	14.2% (inactive)
COc1cccc(/C=C2\COc3ccc(O)c(O)c3C2=O)c1	-11.1% (active)
COc1cc2oc3cc(=O)cc4oc(-c5ccccc5)cc(c2c2c1CCC(c1ccccc1)O2)c43 (stereo not given)	61.8% (inactive)
Cc1cccc(/C=N/Nc2cc(C)c3cccc(C)c3n2)n1	88.7% (inactive)
C=C1C[C@@]2(C)C(CC[C@]3(C)C2CC=C2C4CC(C)(C)C[C@@H](OC(=O)/C(C)=C\C)[C@]4(C(=O)O)CC[C@]23C)C(C)(C)C1=O (stereo not given in full)	-23.9% (active)
CCCCCN(CCCCC)CC(O)c1cc(C)c2ccc3cc(C(C)C)ccc3c2c1 (stereo not given)	-71.1% (active)
Cc1nc(NC(=S)Nc2ccc(F)cc2)sc1C(=O)NNC(=S)Nc1ccc(F)cc1	44.6% (inactive)
CCCCOC(=O)c1ccc(NC(=O)C(C)N2CCOCC2)cc1 (stereo not given)	97% (inactive)
COc1ncc(-c2ccc3nc(N)n(-c4ccccc4C(F)(F)F)c(=O)c3c2)cc1S(=O)(=O)Nc1ccc(F)cc1F	-37.3% (active)
O=C(Cc1cccc2ccccc12)N/N=C/c1ccc2c(c1)CCC2	72.3% (inactive)
O=c1cn[nH]c2ccc(Br)cc12	109% (inactive)
C=CCn1c(SCC(=O)Nc2ccc(C(=O)/C=C/c3ccc(Cl)cc3)cc2)nnc1-c1cc(-c2ccc(S(N)(=O)=O)cc2)nc2ccccc12	90.2% (inactive)
CN(C)CCOc1ccc(-c2nc3sccn3c2-c2ccnc(S(C)(=O)=O)n2)cc1	98.8% (inactive)
N#Cc1cnc2cc(OC[C@@H](O)CO)c(NC(=O)CC3CSSC3)cc2c1Nc1ccc(OCc2cccc(F)c2)c(Cl)c1	-74.8% (active)
COc1ccc(CN2C(=O)/C(=C/c3nc(CO)cs3)SC2=S)cc1	31.7% (inactive)
CC(=O)Cc1cccnc1	97.1% (inactive)
